# Data from PubChem BioAssay (EPA / NIEHS).
# Inconclusive results are not listed. Calls of active or inactive are those of the source. How the source made its calls, unless noted: active means hit-call score of the fitted dose curve at least 0.9, where 1 is the maximum; inconclusive means response in the unintended direction; inactive means score below 0.9.
# Assays:
# [1] = TOX21_p53_BLA_p2_viability: Viability Assessment in the Tox21 HCT-116 p53 Agonism Beta-lactamase Assay, Phase 2 (AID 2283591);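 further: compound exposure lasted 16 h at 37 °C; actives lower the ATP signal meaning cytotoxicity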
# Procedure, shortened: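 HCT116 p53-bla cells, 4000/well, dosed after 5 h plating (217-fold dilution of DMSO stocks) and incubated 16 h at 37C. Viability taken as cellular ATP by CellTiter-Glo luminescence after 30 min RT; signal loss marks cytotoxicity.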
# [2] = biological target: Cellular tumor antigen p53 (Homo sapiens) (UniProt P04637); experiment: TOX21_p53_BLA_p2_ratio: Tox21 HCT-116 p53 Agonism Beta-lactamase Assay, Ratio, Phase 2 (AID 2283592)
# Chain of Cellular tumor antigen p53 (Homo sapiens) (P04637 whole entry, looked up): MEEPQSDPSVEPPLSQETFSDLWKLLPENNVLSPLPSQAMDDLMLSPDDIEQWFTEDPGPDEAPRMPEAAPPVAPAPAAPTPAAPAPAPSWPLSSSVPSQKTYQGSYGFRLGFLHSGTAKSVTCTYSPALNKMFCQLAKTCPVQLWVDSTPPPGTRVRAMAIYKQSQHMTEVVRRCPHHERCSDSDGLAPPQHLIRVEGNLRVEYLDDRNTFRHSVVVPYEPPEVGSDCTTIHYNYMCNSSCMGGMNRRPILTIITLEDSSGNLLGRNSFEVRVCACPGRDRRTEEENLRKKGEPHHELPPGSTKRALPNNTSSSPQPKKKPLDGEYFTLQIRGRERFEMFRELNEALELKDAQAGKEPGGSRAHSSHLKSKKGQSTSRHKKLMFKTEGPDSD
# Procedure, shortened: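 Gain-of-signal p53 agonism was scored from the beta-lactamase FRET ratio (460/530 nm, 405 nm excitation) in HCT116 cells treated 16 h at 37C, 5% CO2, with DMSO serving as negative control and baseline.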
# [3] = TOX21_p53_BLA_p3_viability: Viability Assessment in the Tox21 HCT-116 p53 Agonism Beta-lactamase Assay, Phase 3 (AID 2283593)
# Procedure, shortened: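 HCT116 cells, 4000/well, dosed 5 h after plating by pin transfer (217-fold dilution from DMSO stock) and incubated 16 h at 37C, 5% CO2. Viability read as ATP luminescence with CellTiter-Glo after 30 min at room temperature.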
# [4] = biological target: Cellular tumor antigen p53 (Homo sapiens) (UniProt P04637); experiment: TOX21_p53_BLA_p5_ratio: Tox21 HCT-116 p53 Agonism Beta-lactamase Assay, Ratio, Phase 5 (AID 2283599)
# Procedure, shortened: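 HCT-116 p53-bla cells (4000/well) plated 5 h, dosed with compound (217-fold DMSO dilution) for 16 h at 37 C; CCF4-AM substrate 2 h at room temperature. Activity is the 460/530 nm emission ratio (405 nm excitation), fitted in gain-of-signal direction versus DMSO.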
# [5] = TOX21_p53_BLA_p5_viability: Viability Assessment in the Tox21 HCT-116 p53 Agonism Beta-lactamase Assay, Phase 5 (AID 2283600)
# Procedure, shortened: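 After the 460/530 nm beta-lactamase measurement, the wells received an ATP-detection luciferase reagent; signal was read 30 min later at RT. Compound treatment lasted 16 h on cells pre-incubated 5 h post-seeding.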
# [6] = biological target: Cellular tumor antigen p53 (Homo sapiens) (UniProt P04637); experiment: TOX21_p53_BLA_p4_ratio: Tox21 HCT-116 p53 Agonism Beta-lactamase Assay, Ratio, Phase 4 (AID 2283601)
# Procedure, shortened: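 HCT-116 p53 beta-lactamase reporter cells (4000/well) preincubated 5 h, then compound (217-fold dilution of DMSO stock) for 16 h at 37C. CCF4-AM substrate added 2 h at room temperature; 460/530 nm emission ratio fitted upward versus DMSO.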
# [7] = biological target: Cellular tumor antigen p53 (Homo sapiens) (UniProt P04637); experiment: TOX21_p53_BLA_p3_ratio: Tox21 HCT-116 p53 Agonism Beta-lactamase Assay, Ratio, Phase 3 (AID 2283596)
# Procedure, shortened: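 HCT116 p53-bla cells (4000/well) given compound in DMSO (217-fold dilution) after 5 h, incubated 16 h at 37C. CCF4-AM substrate 2 h at room temperature; 460/530 nm emission ratio, gain fitted against DMSO.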
# [8] = TOX21_p53_BLA_p4_viability: Viability Assessment in the Tox21 HCT-116 p53 Agonism Beta-lactamase Assay, Phase 4 (AID 2283597);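 further: hits lower the luminescence signal meaning cytotoxicity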
# Procedure, shortened: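 Following a 16 h exposure at 37C, the treated HCT116 wells were first read for the FRET ratio. They were then lysed with CellTiter-Glo, and ATP luminescence was recorded after 30 min at room temperature.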
# PGR (gene 5241) [9] = biological target: PGR (gene 5241) (UniProt P06401); experiment: TOX21_PR_BLA_Followup_Antagonist_ratio: Tox21 HEK293 Progesterone Receptor (PR) Antagonism Beta-lactamase Follow-Up Assay, Ratio (AID 2283934)
# Chain of PGR (gene 5241) (P06401 whole entry, looked up): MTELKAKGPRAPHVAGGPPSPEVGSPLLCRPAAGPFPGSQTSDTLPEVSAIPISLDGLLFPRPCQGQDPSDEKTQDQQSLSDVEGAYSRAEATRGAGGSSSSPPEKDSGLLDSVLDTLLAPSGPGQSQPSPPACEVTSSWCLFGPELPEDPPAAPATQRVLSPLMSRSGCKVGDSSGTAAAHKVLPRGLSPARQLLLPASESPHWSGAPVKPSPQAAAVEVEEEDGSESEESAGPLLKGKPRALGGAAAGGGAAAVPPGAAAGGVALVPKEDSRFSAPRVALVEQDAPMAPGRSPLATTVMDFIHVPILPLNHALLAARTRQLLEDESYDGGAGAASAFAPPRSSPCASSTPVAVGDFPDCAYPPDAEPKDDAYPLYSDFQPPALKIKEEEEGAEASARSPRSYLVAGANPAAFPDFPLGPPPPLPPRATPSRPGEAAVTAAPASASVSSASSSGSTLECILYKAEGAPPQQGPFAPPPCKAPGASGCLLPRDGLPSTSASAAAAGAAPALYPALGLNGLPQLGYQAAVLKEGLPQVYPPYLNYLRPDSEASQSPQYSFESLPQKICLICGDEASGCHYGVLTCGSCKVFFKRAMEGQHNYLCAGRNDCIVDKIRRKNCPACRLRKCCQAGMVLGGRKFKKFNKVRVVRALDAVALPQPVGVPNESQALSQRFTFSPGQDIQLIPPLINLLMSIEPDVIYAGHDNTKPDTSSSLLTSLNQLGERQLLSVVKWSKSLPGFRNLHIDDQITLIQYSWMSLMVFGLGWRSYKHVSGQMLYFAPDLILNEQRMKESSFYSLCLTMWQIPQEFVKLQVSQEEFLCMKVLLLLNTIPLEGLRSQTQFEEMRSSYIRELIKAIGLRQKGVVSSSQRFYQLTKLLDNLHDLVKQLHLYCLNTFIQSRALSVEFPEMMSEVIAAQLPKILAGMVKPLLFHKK
# Procedure, shortened: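 PR-UAS-bla HEK293T cells, 3,000/well in 2% charcoal-stripped FBS, given compound plus 1nM R5020 agonist for 16 hr at 37C. Beta-lactamase FRET substrate 2 hours, ratio cleaved/uncleaved fluorescence; viability by CellTiter-Glo in same wells.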
# [10] = TOX21_PR_BLA_Followup_Agonist_viability: Viability Assessment in the Tox21 HEK293 Progesterone Receptor (PR) Agonism Beta-lactamase Follow-Up Assay (AID 2283935);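 further: signal loss means lower viability so actives are cytotoxic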
# Procedure, shortened: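 PR-UAS-bla HEK293T cells in 2% charcoal-stripped FBS medium, plated 6 hr before compound addition, exposed 16 hr at 37C. Viability read by CellTiter-Glo ATP luminescence after 30 min at room temperature, in the same wells as the beta-lactamase readout.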
# PGR (gene 5241) [11] = biological target: PGR (gene 5241) (UniProt P06401); experiment: TOX21_PR_LUC_Followup_Agonist: Tox21 HEK293 Progesterone Receptor (PR) Agonism Luciferase Follow-Up Assay (AID 2283937; active means hit-call score of the fitted dose curve at least 0.9, where 1 is the maximum; inactive means score below 0.9)
# Procedure, shortened: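 HEK293-PR-A-luc cells, conditioned 5 days in 10% charcoal-stripped FBS medium, seeded 3,000/well for 5 h, then compound-treated 16 h at 37C. ONE-Glo luminescence read after 30 min at room temperature; gain of signal versus DMSO.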
# [12] = TOX21_PR_LUC_Followup_Antagonist_viability: Viability Assessment in the Tox21 HEK293 Progesterone Receptor (PR) Antagonism Luciferase Follow-Up Assay (AID 2283940)
# Procedure, shortened: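 HEK293-PR-A-luc cells kept in charcoal-stripped FBS medium were plated 5 h before compound addition, then exposed 16 h at 37C; viability read as cellular ATP by luciferase luminescence, loss of signal indicating cytotoxicity.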
# [13] = TOX21_PR_LUC_Followup_Agonist_viability: Viability Assessment in the Tox21 HEK293 Progesterone Receptor (PR) Agonism Luciferase Follow-Up Assay (AID 2283941);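 further: loss of signal means cytotoxicity so actives lower viability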
# Procedure, shortened: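 HEK293-PR-A-luc cells, kept in 10% charcoal-stripped FBS medium, were treated with compounds for 16 h at 37C. Viability read as cellular ATP by luciferase-coupled luminescence; loss of signal indicates cytotoxicity.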
smiles,measurement,setting,value
CC(=O)OCC1=C(C(=O)O)N2C(=O)[C@@H](N)[C@H]2SC1,outcome,[1],inactive
same,outcome,[2],inactive
same,outcome,[3],inactive
same,outcome,[4],inactive
NC1(c2ccccc2)CCCCC1,outcome,[1],inactive
same,outcome,[2],inactive
same,outcome,[3],inactive
same,outcome,[4],inactive
same,outcome,[5],inactive
same,outcome,[6],inactive
C=CCN(C1=NCCN1)c1c(Cl)cccc1Cl,outcome,[1],inactive
same,outcome,[2],inactive
same,outcome,[7],inactive
SCc1ccccc1,outcome,[1],inactive
same,outcome,[2],inactive
same,outcome,[3],inactive
same,outcome,[4],inactive
same,outcome,[6],inactive
NCC(O)c1ccc(O)cc1 (stereo not drawn),outcome,[1],inactive
same,outcome,[2],inactive
same,outcome,[7],inactive
same,outcome,[8],inactive
same,outcome,[4],inactive
same,outcome,[5],inactive
same,outcome,[6],inactive
CNC(C)[C@@H]1CC[C@@H](N)[C@@H](O[C@H]2[C@H](O)[C@@H](O[C@H]3OC[C@](C)(O)[C@H](NC)[C@H]3O)[C@H](N)C[C@@H]2N)O1 (stereo partly drawn) (tested in a mixture with another compound),outcome,[1],inactive
same,outcome,[2],inactive
same,outcome,[3],inactive
same,outcome,[5],inactive
O=C(O)/C=C\C(=O)O,outcome,[1],inactive
same,outcome,[2],inactive
same,outcome,[3],inactive
same,outcome,[4],inactive
same,outcome,[5],inactive
same,outcome,[6],inactive
O=[N+]([O-])c1ccc2ccc3cccc4ccc1c2c34,outcome,[1],inactive
same,outcome,[2],inactive
same,outcome,[3],inactive
same,outcome,[4],inactive
same,outcome,[5],inactive
same,outcome,[6],inactive
same,AC50,PGR (gene 5241) [9],12.2 µM (active)
same,outcome,[10],inactive
same,outcome,PGR (gene 5241) [11],inactive
same,outcome,[12],inactive
same,outcome,[13],inactive
CCCC(C)(COC(N)=O)COC(N)=O,outcome,[1],inactive
same,outcome,[2],inactive
same,outcome,[7],inactive
same,outcome,[8],inactive
same,outcome,[4],inactive
same,outcome,[5],inactive
same,outcome,[6],inactive
CC(Cl)CCl (stereo not drawn),outcome,[1],inactive
same,outcome,[2],inactive
same,outcome,[7],inactive
same,outcome,[8],inactive
same,outcome,[4],inactive
same,outcome,[5],inactive
same,outcome,[6],inactive
COc1cc(C[C@H](C)N)c(OC)cc1Br,outcome,[1],inactive
same,outcome,[2],inactive
same,outcome,[3],inactive
same,outcome,[4],inactive
same,outcome,[6],inactive
CN1CCC(O)(c2ccc(F)cc2)C(C(=O)c2ccc(F)cc2)C1 (stereo not drawn),outcome,[1],inactive
same,outcome,[2],inactive
same,outcome,[3],inactive
same,outcome,[4],inactive
Cc1cc(C)c(C(=O)P(=O)(C(=O)c2c(C)cc(C)cc2C)c2ccccc2)c(C)c1,outcome,[1],inactive
same,outcome,[2],inactive
same,outcome,[3],inactive
same,outcome,[4],inactive
same,outcome,[6],inactive
Cc1ccc2c(C)cccc2c1,outcome,[1],inactive
same,outcome,[2],inactive
same,outcome,[7],inactive
same,outcome,[8],inactive
same,outcome,[4],inactive
same,outcome,[5],inactive
same,outcome,[6],inactive
CNC(=O)Oc1cc(C)cc(C(C)C)c1,outcome,[1],inactive
same,outcome,[2],inactive
same,outcome,[7],inactive
same,outcome,[8],inactive
same,outcome,[4],inactive
same,outcome,[5],inactive
same,outcome,[6],inactive
